Measurements reported in the supplement of paper PMC7156485.

Test system: HCC1569
Assay: H1.0 immunofluorescence intensity relative to DMSO (% of DMSO); higher = stronger H1.0 induction, active = 140 or more
Conditions: concentration: 10 µM; 24 h
How it was run: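 After 24 h at 37 °C with compounds at 10 µM, in triplicate, HCC1569 and TDF cells were fixed with 3.7% formaldehyde. Immunostaining used a rabbit anti-H1.0 antibody and an AlexaFluor 647 secondary, with DAPI, and six fields per well were imaged at ×10. H1.0 nuclear intensity or cell number is presented as percent of the plate control, from the median of replicates, with HCC1569 values smoothed for positional effects.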
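Also: TDF is a line of transformed human dermal fibroblasts of mesenchymal origin.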

H1.0 immunofluorescence intensity, inactive:
COc1cc(Oc2ccnc3cc(OC)c(OC)cc23)ccc1NC(=O)NC(C)c1nccs1 (stereo not given) 124
Cc1ccccc1C(OCCN(C)C)c1ccccc1.Cl (stereo not given) [Orphenadrine hydrochloride] 97
CCCCCC(O)C=CC1C(O)CC(O)C1CC=CCCCC(=O)O (stereo not given) [Dinoprost] 109
CC(=O)O.NC(N)=NN=Cc1c(Cl)cccc1Cl [Guanabenz acetate] 97.8
COc1cc2nc(N3CCN(C(=O)C4CCCO4)CC3)nc(N)c2cc1OC (stereo not given) [Terazosin] 98.2
C=C(C)C1CC=C(C(=O)O)CC1 (single isomer, unassigned; (-)) [(-)-Perillic acid] 99.9
CCCCCCCCCCCCCCCCOCC(COCC(F)(F)F)OP(=O)([O-])OC.[Li+] (stereo not given) 92.3
COC(=O)C1=C(C)NC(C)=C(C(=O)OC)C1c1ccccc1[N+](=O)[O-] [Nifedipine] 104
N#CCNC(=O)c1ccc(-c2ccnc(Nc3ccc(N4CCOCC4)cc3)n2)cc1 127
CN(C)CCC(CSc1ccccc1)Nc1ccc(S(=O)(=O)NC(=O)c2ccc(N3CCN(Cc4ccccc4-c4ccc(Cl)cc4)CC3)cc2)cc1[N+](=O)[O-] (stereo not given) 129
CC1(C)SC2C(NC(=O)COc3ccccc3)C(=O)N2C1C(=O)[O-] (stereo not given) [Pencillin V] 112
CS(=O)(=O)N1CCN(Cc2cc3nc(-c4cccc5[nH]ncc45)nc(N4CCOCC4)c3s2)CC1 137
Cc1ncc([N+](=O)[O-])n1CCO [Metronidazole] 99.3
CS(=O)(=O)Nc1ccc([N+](=O)[O-])cc1Oc1ccccc1 [Nimesulide] 96.5
CCCCC=CCCCCCCCCC(=O)O [10(E)-Pentadecenoic acid] 101
CN(C)CCC=C1c2ccccc2CCc2ccccc21.Cl [Amitriptyline hydrochloride] 94.1
COc1ccc(C2Sc3ccccc3N(CCN(C)C)C(=O)C2OC(C)=O)cc1.Cl (stereo not given) [Diltiazem hydrochloride] 98.3
O=C(CCCN1CCC(O)(c2cccc(C(F)(F)F)c2)CC1)c1ccc(F)cc1 [Trifluperidol] 102
NS(=O)(=O)c1ccc2c(c1)C1C=CCC1C(c1ccc(Br)cc1)N2 (stereo not given) 114
CCCCCCCCCC(=O)OCC(CO)OC(=O)CCCCCCCCC (stereo not given) [1,2-Didecanoyl-glycerol (10:0)] 101
CON=C(C(=O)NC1C(=O)N2C(C(=O)[O-])=C(COC(C)=O)CSC12)c1csc(N)n1.[Na+] (stereo not given) [Cefotaxime sodium] 87
N[C@H](C(=O)O)c1cc(O)cc(O)c1 [(S)-3,5-Dihydroxyphenylglycine] 97.4
CC(C)CCNC(C)C1CCC2C3CC=C4CC(O)CCC4(C)C3CCC12C (stereo not given) [22-Azacholesterol] 110
CC(C)(O)c1ccccc1CCC(SCC1(CC(=O)O)CC1)c1cccc(C=Cc2ccc3ccc(Cl)cc3n2)c1 (stereo not given) [Montelukast] 94.9
CC(C)=CCCC(C)=CCCC(C)=CCSCC(=O)O [Farnesylthoiacetic acid] 96.1
CC(=O)NNC(=O)N1Cc2ccccc2Oc2ccc(Cl)cc21 103
CCCc1nc2c(C)cc(-c3nc4ccccc4n3C)cc2n1Cc1ccc(-c2ccccc2C(=O)O)cc1 [Telmisartan] 97.2

H1.0 immunofluorescence intensity, active:
c1ccc(-c2cnc(Nc3ccc(OCCN4CCCC4)cc3)s2)cc1 [Flt-3 Inhibitor III] 150
CC(=O)Nc1ccc(NC(=S)NC(=O)c2ccc(C(C)(C)C)cc2)cc1 [p53 Activator (Tenovin-1)] 153
CCC1(O)CC2CN(CCc3c([nH]c4ccccc34)C(C(=O)OC)(c3cc4c(cc3OC)N(C)C3C(O)(C(=O)OC)C(OC(C)=O)C5(CC)C=CCN6CCC43C65)C2)C1 (stereo not given) [Vinblastine] 164
